# Records with an inconclusive call do not appear. The source made the active and inactive calls. Rule for the calls, unless noted: active = hit-call score of the fitted dose curve at least 0.9, where 1 is the maximum; inconclusive = response in the unintended direction; inactive = score below 0.9.
# How the values were obtained:
# [1] = target: Bile acid receptor (Homo sapiens) (UniProt Q96RI1); experiment: OT_FXR_FXRSRC1_0480: Odyssey Thera (OT) 8-hour HEK293T Protein-Complementation Assay for Farnesoid X receptor/SRC-1 Co-activator (AID 2283383)
# Chain of Bile acid receptor (Homo sapiens) (Q96RI1 whole entry, looked up, the tested form may be a part): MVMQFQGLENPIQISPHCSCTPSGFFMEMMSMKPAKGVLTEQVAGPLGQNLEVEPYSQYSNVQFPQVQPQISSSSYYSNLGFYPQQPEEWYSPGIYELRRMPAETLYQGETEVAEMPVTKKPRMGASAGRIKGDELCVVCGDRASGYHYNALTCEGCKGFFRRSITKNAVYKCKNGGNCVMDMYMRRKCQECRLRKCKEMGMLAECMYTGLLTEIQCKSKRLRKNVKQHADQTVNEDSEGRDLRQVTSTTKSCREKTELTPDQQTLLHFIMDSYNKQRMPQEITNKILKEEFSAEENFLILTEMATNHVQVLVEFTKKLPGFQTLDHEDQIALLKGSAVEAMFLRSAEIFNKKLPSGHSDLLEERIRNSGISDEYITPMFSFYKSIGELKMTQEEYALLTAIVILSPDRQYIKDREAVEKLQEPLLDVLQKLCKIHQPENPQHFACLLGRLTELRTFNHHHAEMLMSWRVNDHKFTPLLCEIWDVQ
# In short: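 Binding of FXR to coactivator SRC-1 was read as fluorescence from a reconstituted split reporter in HEK293T cells, 8 h after chemical addition. Only increases in signal versus DMSO were fit.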
# [2] = target: Bile acid receptor (Homo sapiens) (UniProt Q96RI1); experiment: OT_FXR_FXRSRC1_1440: Odyssey Thera (OT) 24-hour HEK293T Protein-Complementation Assay for Farnesoid X receptor/SRC-1 Co-activator (AID 2283384)
# In short: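 Protein-fragment complementation: FXR and SRC-1 fused to reporter fragments that reassemble on interaction, read by fluorescence intensity. Human HEK293T cells measured 24 h post-dose; positive-direction fit versus DMSO.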
# [3] = target: Retinoic acid receptor RXR-alpha (Homo sapiens) (UniProt P19793); experiment: OT_NURR1_NURR1RXRa_0480: Odyssey Thera (OT) 8-hour HEK293T Protein Complementation Assay for Nurr1/retinoid X receptor (RXR) (AID 2283385)
# Chain of Retinoic acid receptor RXR-alpha (Homo sapiens) (P19793 whole entry, looked up, the tested form may be a part): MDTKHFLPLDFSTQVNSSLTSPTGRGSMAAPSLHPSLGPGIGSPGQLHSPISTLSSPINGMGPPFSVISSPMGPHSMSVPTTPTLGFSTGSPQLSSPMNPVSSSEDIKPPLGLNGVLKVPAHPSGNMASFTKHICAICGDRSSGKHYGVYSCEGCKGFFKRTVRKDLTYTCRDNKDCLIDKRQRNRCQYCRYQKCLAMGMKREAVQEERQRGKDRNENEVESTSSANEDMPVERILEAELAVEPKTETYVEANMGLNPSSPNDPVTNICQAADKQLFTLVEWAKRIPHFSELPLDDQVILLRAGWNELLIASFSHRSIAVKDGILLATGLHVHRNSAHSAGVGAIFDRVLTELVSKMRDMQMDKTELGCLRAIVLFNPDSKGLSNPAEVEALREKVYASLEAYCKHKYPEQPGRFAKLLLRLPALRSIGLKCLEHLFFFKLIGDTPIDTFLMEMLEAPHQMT
# In short: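 Interaction of Nurr1 with RXRα read as reconstituted reporter fluorescence in a HEK293T fragment-complementation system, 8 h post-treatment; increase over DMSO baseline analysed.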
# [4] = target: Retinoic acid receptor RXR-alpha (Homo sapiens) (UniProt P19793); experiment: OT_NURR1_NURR1RXRa_1440: Odyssey Thera (OT) 24-hour HEK293T Protein Complementation Assay for Nurr1/retinoid X receptor (RXR) (AID 2283386)
# In short: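 Gain in fluorescence, fitted relative to DMSO, reflects Nurr1–RXRα association in HEK293T cells after 24 h dosing. Bait and prey are each linked to a reporter-protein fragment that reassembles on interaction.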
# [5] = CEETOX_H295R_11DCORT: CeeTox H295R High-throughput Steroidogenesis Assay for 11-Deoxycortisol (11DCORT) (AID 2283432; active = hit-call score of the fitted dose curve at least 0.9, where 1 is the maximum; inactive = score below 0.9;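 for AC50: 11-deoxycortisol secreted into the medium measured by LC-MS/MS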); conditions: actives raise or lower the signal
# In short: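 Human adrenal H295R cells were prestimulated with 10 uM forskolin for 48 h, then exposed to test chemical (0.1% DMSO final) for 48 h. Medium 11-deoxycortisol was quantified by MTBE extraction and HPLC-MS/MS; bidirectional fitting relative to DMSO.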
# [6] = CEETOX_H295R_OHPREG: CeeTox H295R High-throughput Steroidogenesis Assay for OH-Pregnenolone (OHPREG) (AID 2283434; active = hit-call score of the fitted dose curve at least 0.9, where 1 is the maximum; inactive = score below 0.9); conditions: actives raise or lower the signal
# In short: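 Secreted 17alpha-hydroxypregnenolone measured by HPLC-MS/MS after liquid-liquid extraction. Human adrenal H295R cells received 48 h forskolin (10 uM) stimulation before 48 h chemical exposure at 0.1% final DMSO; MTT viability in same wells; bidirectional fit against DMSO.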
# [7] = CEETOX_H295R_OHPROG: CeeTox H295R High-throughput Steroidogenesis Assay for OH-Progesterone (OHPROG) (AID 2283435; active = hit-call score of the fitted dose curve at least 0.9, where 1 is the maximum; inactive = score below 0.9;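 for AC50: 17alpha-hydroxyprogesterone secreted into medium measured by HPLC-MS/MS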); conditions: actives raise or lower the signal
# In short: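 Medium steroid levels read by LC-MS/MS after 48 h chemical treatment (0.1% DMSO) of human adrenal H295R cells that had been forskolin-primed (10 uM, 48 h). Gain or loss fitted against DMSO; MTT cytotoxicity checked per well.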
# [8] = CEETOX_H295R_ANDR: CeeTox H295R High-throughput Steroidogenesis Assay for Androstenedione (ANDR) (AID 2283436; active = hit-call score of the fitted dose curve at least 0.9, where 1 is the maximum; inactive = score below 0.9); conditions: actives raise or lower the signal
# In short: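 Medium from 48 h chemical-treated H295R adrenal cells was extracted with MTBE and androstenedione measured by LC-MS/MS. Activity was fit in both directions relative to DMSO. Cytotoxic concentrations were re-tested after dilution until MTT viability reached ≥70%.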
# [9] = CEETOX_H295R_CORTIC: CeeTox H295R High-throughput Steroidogenesis Assay for Corticosterone (CORTIC) (AID 2283437; active = hit-call score of the fitted dose curve at least 0.9, where 1 is the maximum; inactive = score below 0.9); conditions: actives raise or lower the signal
# In short: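 Medium corticosterone was quantified by tandem mass spectrometry following 48 hours of chemical exposure (0.1% DMSO) in human H295R cells previously stimulated 48 hours with 10 uM forskolin. Viability checked by MTT; chemicals diluted and retested when viability fell below 70%.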
# [10] = target: Peroxisome proliferator-activated receptor gamma (Homo sapiens) (UniProt P37231); experiment: OT_PPARg_PPARgSRC1_0480: Odyssey Thera (OT) 8-hour Protein-Complementation Assay for Peroxisome Proliferator-activated Receptor Gamma / SRC-1 Co-activator (AID 2283387);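 note: nuclear to cytoplasmic split Venus YFP fluorescence ratio reporting PPARg SRC-1 interaction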
# Chain of Peroxisome proliferator-activated receptor gamma (Homo sapiens) (P37231 whole entry, looked up, the tested form may be a part): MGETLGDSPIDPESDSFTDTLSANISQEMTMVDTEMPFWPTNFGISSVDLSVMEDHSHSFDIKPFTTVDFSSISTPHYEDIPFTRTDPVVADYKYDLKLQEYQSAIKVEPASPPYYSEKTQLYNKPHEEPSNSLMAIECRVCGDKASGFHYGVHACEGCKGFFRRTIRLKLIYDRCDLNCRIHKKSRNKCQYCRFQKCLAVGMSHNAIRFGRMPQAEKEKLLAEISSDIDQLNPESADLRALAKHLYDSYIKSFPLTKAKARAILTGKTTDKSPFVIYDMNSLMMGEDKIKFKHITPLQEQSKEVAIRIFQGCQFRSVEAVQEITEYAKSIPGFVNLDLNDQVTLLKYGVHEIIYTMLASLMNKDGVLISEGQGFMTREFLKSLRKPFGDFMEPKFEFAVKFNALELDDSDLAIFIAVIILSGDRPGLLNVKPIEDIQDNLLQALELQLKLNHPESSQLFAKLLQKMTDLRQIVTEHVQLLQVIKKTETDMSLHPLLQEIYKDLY
# In short: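 Protein-fragment complementation of split Venus YFP reports PPARg/SRC-1 interaction in HEK293T (transfected 48 h before treatment), exposed 8 h. Readout: N/C fluorescence ratio at 488 nm from imaging, Draq5 for segmentation, positive fit relative to DMSO.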
smiles,measurement,setting,value
COc1cc([N+](=O)[O-])ccc1N,outcome,[1],inactive
same,AC50,[2],28 µM (active)
same,outcome,[3],inactive
same,outcome,[4],inactive
same,outcome,[5],inactive
same,outcome,[6],inactive
same,AC50,[7],15.1 µM (active)
same,outcome,[8],inactive
same,outcome,[9],inactive
CC(C)c1c(C(=O)Nc2ccccc2)c(-c2ccccc2)c(-c2ccc(F)cc2)n1CC[C@@H](O)C[C@@H](O)CC(=O)O,outcome,[10],inactive
N=C(N)c1ccc(OCCCCCOc2ccc(C(=N)N)cc2)cc1,outcome,[3],inactive
same,outcome,[10],inactive
CCCCCc1ccc(O)cc1,outcome,[5],inactive
same,outcome,[6],inactive
same,outcome,[7],inactive
same,AC50,[8],50 µM (active)
same,AC50,[9],21.9 µM (active)
NCCN,outcome,[4],inactive
same,outcome,[10],inactive
CCCCCCCCCCCC(=O)O,outcome,[3],inactive
same,outcome,[4],inactive
same,outcome,[10],inactive
CCC(C)c1ccccc1O (configuration not stated),outcome,[3],inactive
same,outcome,[4],inactive
same,outcome,[10],inactive
O=C(O)C(=O)O,outcome,[10],inactive
CC(C)(c1ccc(Oc2ccc(N)cc2)cc1)c1ccc(Oc2ccc(N)cc2)cc1,AC50,[5],249 nM (active)
same,AC50,[6],0.0361 µM (active)
same,AC50,[7],0.235 µM (active)
same,AC50,[8],0.234 µM (active)
same,AC50,[9],0.229 µM (active)
Cc1cccc2c1ccc1ccccc12,outcome,[5],inactive
same,outcome,[6],inactive
same,outcome,[7],inactive
same,outcome,[8],inactive
same,outcome,[9],inactive
CCCCC(CC)C(=O)O (configuration not stated),outcome,[4],inactive
same,outcome,[10],inactive
NC(=NCCCCCCN=C(N)/N=C(\N)Nc1ccc(Cl)cc1)/N=C(\N)Nc1ccc(Cl)cc1,outcome,[10],inactive
Cc1ccc(C)c(S(=O)(=O)O)c1,outcome,[3],inactive
same,outcome,[10],inactive
O=C(O)c1cccc(C(=O)O)n1,outcome,[3],inactive
same,outcome,[4],inactive
same,outcome,[10],inactive
O=C(NCc1ncc(C(F)(F)F)cc1Cl)c1c(Cl)cccc1Cl,outcome,[5],inactive
same,outcome,[6],inactive
same,AC50,[7],7.42 µM (active)
same,outcome,[8],inactive
same,outcome,[9],inactive
C[C@]12CC[C@@H]3c4ccc(O)cc4CC[C@H]3[C@@H]1C[C@@H](O)[C@@H]2O,outcome,[3],inactive
same,outcome,[4],inactive
same,outcome,[10],inactive
same,outcome,[5],inactive
same,AC50,[6],31.8 µM (active)
same,outcome,[7],inactive
same,outcome,[9],inactive
NS(=O)(=O)O,outcome,[3],inactive
same,outcome,[4],inactive
same,outcome,[10],inactive
CC(O)COc1ccccc1 (configuration not stated),outcome,[4],inactive
same,outcome,[10],inactive
c1cnc2c(c1)ccc1cccnc12,outcome,[3],inactive
same,AC50,[4],727 nM (active)
same,outcome,[10],inactive
Clc1ccc(Nc2nnc(Cc3ccncc3)c3ccccc23)cc1,outcome,[5],inactive
same,outcome,[6],inactive
same,outcome,[7],inactive
same,AC50,[9],2.38 µM (active)
COc1cccc(O)c1,outcome,[5],inactive
same,outcome,[6],inactive
same,outcome,[7],inactive
same,outcome,[9],inactive
CC(=O)Nc1ccc(O)cc1,outcome,[4],inactive
same,outcome,[10],inactive
Oc1cc2ccccc2cc1O,outcome,[5],inactive
same,outcome,[6],inactive
same,outcome,[7],inactive
same,outcome,[8],inactive
same,outcome,[9],inactive
c1cc[nH]c1,outcome,[5],inactive
same,outcome,[6],inactive
same,outcome,[7],inactive
same,outcome,[8],inactive
same,outcome,[9],inactive
CC(C)(C)c1ccc(O)c(O)c1,outcome,[5],inactive
same,outcome,[6],inactive
same,outcome,[7],inactive
same,outcome,[9],inactive
CC(C)CCOCCC(C)C,outcome,[5],inactive
same,outcome,[6],inactive
same,outcome,[7],inactive
same,outcome,[8],inactive
same,outcome,[9],inactive
O=C1NS(=O)(=O)c2ccccc21,outcome,[3],inactive
same,outcome,[4],inactive
same,outcome,[10],inactive
Cc1ccc(S(=O)(=O)O)cc1,outcome,[4],inactive
